Screens: PubChem BioAssay, National Center for Advancing Translational Sciences (NCATS)
This excerpt belongs to a sample that is enriched for hits.
Pf Dd2 inh – Plasmodium falciparum Dd2 growth inhibition. P. falciparum Dd2 growth, SYBR Green, 72 h. Potency, µM (top dose mostly 28.9 µM), hits mostly inhibitors. 4.3% of 120,000 active. AID 1347417; active means well fitted inhibition curve with a large enough effect; further: nearly all actives have a fitted effect of over 65% in size
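Infected erythrocytes (Dd2, 0.3% parasitemia, 2.5% hematocrit final) are added to compound in RPMI-1640/Albumax II medium, grown 72 h at 37C in low oxygen, then lysed with saponin/Triton-X containing SYBR Green and read by fluorescence.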
Of the large screens only hits and unclear results are named; the others gave an inactive call; ! = not confirmed by another sample.

c1ccc(-n2cc(CN3CCC(Oc4ccncc4)CC3)nn2)cc1	none
COc1cccc(C(=O)Nc2nc(-c3ccc(Br)cc3)ns2)c1	none
COC(=O)[C@H](Cc1ccc(OC)cc1)NC(=O)[C@@H]1CN(S(C)(=O)=O)CCN1S(=O)(=O)c1ccccc1	none
CC(C)n1ccnc1CN1CCC2(CCCO2)CCC1=O (configuration not stated)	none
Cc1ccccc1OC1(C(=O)O)CCN(Cc2ccc(CO)o2)CC1	none
O=C(NCCc1ccccn1)c1ccc(-c2nnc3ccc(NC(=O)C4CCC4)cn23)cc1	Pf Dd2 inh 0.56µM
O=C1CC2(CCN(Cc3ccccn3)C2)Nc2ccccc2N1 (configuration not stated)	none
NC(=O)[C@@H]1CN(C(=O)c2cccnn2)C[C@H]1COc1ccccc1	none
O=C(Cc1cccs1)N1CCCN(CCc2ccccc2)c2ccccc21	none
CC(C)c1cccc(NC(=O)CN2C(=O)NC3(CCS(=O)(=O)CC3)C2=O)c1	none
COc1cc2nc(Nc3cccc(F)c3)nc(N)c2cc1OC	Pf Dd2 inh 2.2µM
CCn1nccc1C(=O)N1C[C@@H](Oc2cccnc2)C[C@H]1C(=O)NC	none
O=C1NC(=NC2CCCCC2)C2(CCN(Cc3ccc(F)cc3)C2)N1c1cc(F)cc(F)c1 (configuration not stated)	Pf Dd2 inh 1.78µM
NC(=O)c1cccnc1OC1CCN(C(=O)c2ccoc2)C1 (configuration not stated)	none
COCCN1C(=O)c2ccccc2C(C(=O)Nc2cccc(NC(C)=O)c2)C12CCCCC2 (configuration not stated)	none
CC(C)C[C@@H]1N[C@H](C(=O)NC2CC2)Cc2cn(Cc3nccn3C)c3cccc1c23	Pf Dd2 inh 11µM
Cc1cccc(NC(=O)c2c(NC(=O)c3ccco3)sc3c2CCC(C)C3)c1 (configuration not stated)	none
O=C1CC(c2ccccc2)N(C(=O)C2CC2)CCCCCCN1 (configuration not stated)	none
O=C1NC(=NC2CCCCC2)C2(CCN(Cc3ccc(F)cc3)CC2)N1c1cccnc1	none
COc1ccc(NC(=O)C(C)C2CCOCC2)c(C)c1 (configuration not stated)	none
O=C(c1ccncc1)N1CCCC(COc2ccccc2C(=O)N2CCOCC2)C1 (configuration not stated)	none
O=C(NCc1cccnc1)c1nc(-c2ccc(Cl)cc2Cl)c2cnccn12	Pf Dd2 inh 11µM
CC(C)(C)OC(=O)N1CCC(c2c(C(=O)Nc3ccc4c(c3)OCCO4)cnn2-c2ccc(Cl)cc2)CC1	Pf Dd2 inh 7.08µM
O=C1CO[C@H]2CN(Cc3ncc[nH]3)C[C@H]2N1Cc1ccncc1	none
CC(NC(=O)c1ccc(CSc2nc3ccncc3n2Cc2ccc(F)cc2)cc1)c1ccccc1 (configuration not stated)	Pf Dd2 inh 8.9µM
O=C(Cc1ccccc1)N1CCCN(c2cc(-c3ccc(Cl)cc3)[nH]n2)CC1	none
O=C(O)[C@@H]1CN(C(=O)CCCc2cn[nH]c2)C[C@H]1c1ccc2c(c1)OCO2	none
O=C(Cc1cccc(F)c1)NCC1COc2ncncc2C(=O)N1Cc1ccccc1 (configuration not stated)	none
Cn1nccc1C(=O)N1CCCC1c1nc(C2CCOCC2)no1 (configuration not stated)	none
CN1CC(=O)N(C2CCCC2)Cc2c1ncnc2N1CCN(Cc2ccccc2)CC1	none
COCc1ccc(C(=O)N2CCNCC(C(=O)O)C2)cc1 (configuration not stated)	none
CCOc1ccc2c(n1)CCN(C(=O)c1ccsc1)C2	none
Cc1cnc(C(=O)NC2C[C@H]3CC[C@@H](C2)N3C(=O)c2ccc(C)c(F)c2)cn1 (some centres not stated)	none
Cn1cccc1CN1CCC2(CC1)CN(c1ncccn1)CC2CO (configuration not stated)	none
COc1ccc(-c2cn3cc(C(=O)NCCO)nc3c(=O)n2CC2CC2)c(F)c1	none
CCNC(=O)N[C@H]1CC[C@]2(C)CC[C@@H](C(C)C(=O)NC3CCCCC3)[C@H](O)[C@H]2[C@@H]1C (some centres not stated)	none
Cc1ccc(NC(=O)CN2C(=O)CCSc3ccc(S(=O)(=O)N4CCCC4)cc32)cc1C	none
O=C(C1CCC(CO)CC1)N1CCC2(CCC(=O)N(C3CC3)C2)CC1 (configuration not stated)	none
Cc1ccc(CN2CCc3c(cc(C(=O)O)n3C)C2)cc1	none
CN1CC(=O)N(c2ccccc2)Cc2c1ncnc2N1CCC(O)CC1	none
COc1ccc(OCCn2c(NC(=O)c3ccc(OC)cc3)nc3ccccc32)cc1	none
COc1ccc2[nH]c(C(=O)N3CCC4(CC3)CC(c3nc(C)no3)N(C)C4)cc2c1 (configuration not stated)	Pf Dd2 inh 7.94µM
CC(=O)N1C[C@@H]2CCCN3CCC[C@@H]([C@H]23)[C@H]1CCCC(=O)NCCN1CCCCC1	none
Cc1ccc(Nc2c(-c3ccsc3)nc3cccc(C)n23)cc1	none
CN(C(=O)C1C2C(=O)N(C3CCCCCC3)C[C@@]23C=C[C@@H]1O3)C1CCSCC1 (some centres not stated)	none
COc1cccc(CN2CC(C(=O)NCc3cc4ccccc4[nH]3)CCC2=O)c1 (configuration not stated)	none
Cc1cccc(C(=O)N2C(C(=O)NC3CC3)COC23CCN(C(=O)Cc2ccccc2)CC3)c1 (configuration not stated)	none
CCOc1ccc(C2C(C(=O)Nc3ccccc3OC)=C(C)Nc3c(C(=O)Nc4cccc(C)c4)cnn32)cc1 (configuration not stated)	Pf Dd2 inh 3.98µM
CCNC(=O)N1CCC(Cc2nncn2CC)C1 (configuration not stated)	none
CN(Cc1ccccc1)C(=O)C[C@@H]1O[C@H](CNC(=O)C2CCCC2)[C@@H](O)[C@H]1O	none
Cn1cccc1C(=O)N1C[C@@H](Oc2ccccc2)C[C@@H]1C(=O)N1CCOCC1	none
CCNC(=O)NCC(=O)N1CCCCCCNC(=O)CC1c1ccccc1 (configuration not stated)	none
CN(C)CCCNC(=O)c1c(OCC2CC2)cc(=O)n2c1CCCCC2	none
Cc1cnc(CN2CC(C)(Cc3ccc4c(c3)OCO4)CCC2=O)cn1 (configuration not stated)	none
O=C(c1nc(-c2ccc(Cl)cc2)c2ccccn12)N1CCCC1	Pf Dd2 inh 11µM
Cc1ccc(-c2nnc(C3CN(C(=O)c4cccc(F)c4)CC34CCOCC4)o2)cc1 (configuration not stated)	Pf Dd2 inh 3.98µM
COCC(=O)N1CCCCCNC(=O)[C@@H]2CCCC[C@@H]21	none
Cc1cnc(=O)[nH]c1SCC(=O)Nc1cc(C(F)(F)F)ccc1Cl	none
CCC1(N2CCN(S(=O)(=O)c3cc(F)cc(F)c3)CC2)CCN(S(C)(=O)=O)C1 (configuration not stated)	none
COCCNC(=O)[C@H]1CCC[C@H]1NC(=O)c1cnc(C)cn1	none
COc1c(C)cnc(Cn2c(-c3ccccc3)nc(C)c(CCO)c2=O)c1C	none
CC1(c2ccccc2)N(Cc2ccccc2C#N)C(=O)OC12CCN(CCc1ccccc1)CC2 (configuration not stated)	none
CSc1ccc(CNC(=O)C2(c3ccc(NS(C)(=O)=O)cc3)CCCCC2)cc1	none
COc1cccc(-c2cc(-c3cn[nH]c3)c3cncn3c2)c1	none
CCN1C(=O)C2CC3(CCN(C(=O)c4n[nH]c(=O)c5ccccc45)CC3)CN2C1=O (configuration not stated)	none
Cc1ccc(/C=C/c2onc(C)c2S(=O)(=O)N2CCC(C(=O)N3CCN(c4cccc(C)c4)C(C)C3)CC2)cc1 (configuration not stated)	none
Cc1ccc(-c2nnc(C3CN(C(=O)Cc4cccc(F)c4)CC34CCOCC4)o2)cc1 (configuration not stated)	none
Cc1nc(C(=O)N2CCC(c3[nH]ncc3-c3ccccc3C)CC2)cs1	none
COc1ccc(CC(=O)N2C[C@@H](CO)[C@H](c3ccncc3)C2)cc1OC	none
COc1ccc(OC)c(NC(=O)Cn2cnc3sc(C)c(S(=O)(=O)N4CCN(c5ccccc5OC)CC4)c3c2=O)c1	Pf Dd2 inh 11µM
COc1ccc(NC(=O)C2(Cc3ccccc3)CCCCC(=O)N2)c(OC)c1 (configuration not stated)	none
CCOc1ccccc1CN1CCC2(CCN(C(=O)Cc3ccccn3)CC2)Oc2ccccc21	Pf Dd2 inh 11µM!
NCc1cccc(-c2ccccn2)c1	none
Cc1noc(C)c1S(=O)(=O)N1CC(c2nnc(C(C)C)o2)C2(CCOCC2)C1 (configuration not stated)	none
Fc1ccc(-c2noc([C@@H]3Cc4nc[nH]c4CN3Cc3cccs3)n2)cc1Cl	Pf Dd2 inh 10µM
Cc1ccc(C2Cn3nnc(C(=O)N4CCC(C(=O)NCC(C)C)CC4)c3CO2)cc1 (configuration not stated)	none
